An excerpt weighted towards active compounds, which were near 4.1% of everything screened.
NALP1 yeast inh – inhibitors of NALP1 inflammasome in yeast | S. cerevisiae NALP1/ASC/caspase-1 growth, X-gal OD620, 72 h | inhibition, % at 10 µM | 280,000 compounds, 0.61% hits; in the data active = inhibition mostly above about 24%, no sharp cut-off; inactive = mostly below about 32%
PfHsp90 yeast 2 – inhibits growth of yeast expressing Plasmodium falciparum Hsp90. AID 504621. S. cerevisiae expressing PfHsp90, BacTiter-Glo ATP, 48 h; yeast lacking PDR1 and PDR3 efflux regulators. 310,000 compounds, 0.32% hits. inhibition, % at 9.4 µM;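 active = every replicate shows inhibition above about 80%, whatever the replicate mean, limit read from the data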
NALP3 yeast inh – inhibitors of NALP3 inflammasome in yeast; inhibition, % at 10 µM; Yeast reconstituted NLRP3/ASC/caspase-1, beta-gal luminescence, 24 h; AID 2825; 330,000 compounds, 0.39% hits;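 active = inhibition of 50% or more; inactive = inhibition below 50%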
tim23-1 inh – tim23-1 yeast growth inhibition | S. cerevisiae tim23-1 growth, BacTiter-Glo luminescence, 24 h | 330,000 compounds, 1.3% hits | inhibition, % at 20 µM;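 active = growth inhibition of the mutant yeast at or above 50%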;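 note: temperature-sensitive mutant grown at 25 °C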
TIM10 inh – TIM10 yeast growth inhibition; AID 463195; S. cerevisiae TIM10 strain growth, BacTiter-Glo luminescence, 24 h; inhibition, % at 10 µM; 330,000 compounds, 1.4% hits;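 active = inhibition of 40% or more at the single tested concentration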;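 note: wild-type TIM10 isogenic control strain grown at permissive 25 °C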
tim10-1 inh – inhibits growth of tim10-1 mutant yeast; S. cerevisiae tim10-1 ts strain growth, BacTiter-Glo, 24 h; inhibition, % at 20 µM; 330,000 compounds, 2.2% hits; AID 463190;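 active = inhibition of at least 40%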;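 note: mutant grown at 25 °C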
tim23-1 confirm – confirmation of tim23-1 mutant yeast growth inhibitors; shares compounds with tim23-1 inh; S. cerevisiae tim23-1 growth, BacTiter-Glo luminescence, 24 h; inhibition, % at 20 µM; 4,400 compounds, 83% hits; AID 463218;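 active = inhibition above about 39% in either of two replicate wells at 20 µM, limit read from the data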;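 note: temperature-sensitive tim23-1 mutant grown at 25 °C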
Numbers stand for hits; 0 = inactive; - = no result shown.

SMILES | NALP1 yeast inh | PfHsp90 yeast 2 | NALP3 yeast inh | tim23-1 inh | TIM10 inh | tim10-1 inh | tim23-1 confirm
CCC(C)C(=O)Nc1nc2ccc(OC)cc2s1 (stereo not given) | 0 | 0 | 0 | 52 | 0 | 0 | 51
COC1=CC(=O)c2ccccc2C1=O | - | 0 | 0 | 78 | 0 | 0 | 79
Cc1cnc(=O)[nH]c1SCc1ccccc1F | 0 | 0 | 0 | 0 | 0 | 0 | -
O=S(=O)(NC1CCCCC1Nc1ccc(Cl)cc1)c1ccccc1 (stereo not given) | 0 | 0 | 0 | 0 | 0 | 0 | -
C/C(=N\NC(=O)c1ccccc1OCCOc1ccccc1)c1ccccc1F | - | - | 0 | 53.4 | 0 | 0 | 0
COc1ccc(NS(=O)(=O)c2ccc3c(c2)CCC(=O)N3)cc1O | - | - | 0 | 0 | 0 | 0 | -
CCCCN(CC)c1nc(N)c2c(N)nc(OCC)cc2c1C#N | 0 | 0 | 0 | 56.0 | 0 | 0 | 43.9
COc1ccc(N=Cc2c(O)ccc3ccccc23)cc1 | 0 | 0 | 0 | 57 | 0 | 0 | 57
Cc1ccc(/C(N)=N/OC(=O)c2cccc(Cn3cc(C(F)(F)F)ccc3=O)c2)cc1 | 0 | 0 | 0 | 58.7 | 0 | 0 | 60.5
O=C(c1ccccc1)N1C(=O)C(c2ccccc2)Oc2ccccc21 (stereo not given) | 0 | 0 | 0 | 80 | 0 | 0 | 57
COc1ccc(C(=O)Nc2nc3ccccc3s2)cc1 | 0 | 0 | 0 | 55 | 0 | 0 | 0
COCCNC(=O)/C(C#N)=C/c1cccc(NC(=O)c2ccccc2Cl)c1 | 0 | 0 | 0 | 0 | 0 | 0 | -
COc1ccc(NS(=O)(=O)c2ccc3c(c2)N(C(C)=O)CCO3)cc1 | 0 | 0 | 0 | 0 | 0 | 0 | -
CCOc1cc(C(=O)Nn2cnnc2)cc(OCC)c1OCC | 0 | 0 | 0 | 0 | 0 | 0 | -
Cc1ccc(-c2nnc(N3CCC(C)CC3)c3ccccc23)cc1 | 0 | 0 | 0 | 53 | 0 | 0 | 69
Cc1cc(C)n(-c2nc3ccccc3c(=O)n2OCc2ccc(Cl)cc2)n1 | 0 | - | 0 | 52 | 0 | 0 | 51
COc1ccc(-c2c(C)nn3c(N4CCCCCC4)cc(C)nc23)cc1OC | 0 | 0 | 0 | 54 | 0 | 0 | 57
C#C[C@]1(O)CC[C@H]2[C@@H]3CCC4=Cc5oncc5C[C@]4(C)[C@H]3CC[C@@]21C | - | 0 | 0 | 50.1 | 0 | 0 | 49.5
CC(NCC(=O)Nc1cc(S(=O)(=O)N2CCOCC2)ccc1Cl)c1ccc(Cl)cc1Cl (stereo not given) | - | - | 0 | 0 | 0 | 0 | -
N#CC(=C(c1ccccc1)c1ccccc1)c1ccccc1 | - | 0 | - | - | - | - | -
O=C(NC(=S)Nc1ccc(Br)cc1)C1CCC1 | 0 | 0 | 0 | 56.8 | 0 | 0 | 0
Cc1cc2cc(CNC(=O)c3ccc(C)c([N+](=O)[O-])c3)ccc2[nH]1 | 0 | 162.0 | 0 | 61.8 | 0 | 0 | 56.5
Cc1nc([N+](=O)[O-])c(N2CCN(Cc3ccccc3)CC2)n1Cc1ccccc1 | 0 | 0 | 0 | 0 | 0 | 0 | -
NS(=O)(=O)c1cccc(NC(=O)CSc2nnc(C3CC3)n2-c2ccccc2)c1 | - | 0 | 0 | 0 | 0 | 0 | -
CC(C)N1CCN(CCCc2ccccc2)CC1CCO (stereo not given) | 0 | 0 | 0 | 0 | 0 | 0 | -
SMILES | NALP1 yeast inh | PfHsp90 yeast 2 | NALP3 yeast inh | tim23-1 inh | TIM10 inh | tim10-1 inh | tim23-1 confirm
COC(=O)c1ccccc1C(=O)N(c1ccccc1)c1ccccc1 | - | 0 | 0 | 0 | 0 | 0 | -
CC(C)CN1CCN(CCCOC(=O)Nc2cccc3ccccc23)CC1C (stereo not given) | - | 0 | - | - | - | - | -
O=C(O)Cn1cc(/C=C/[N+](=O)[O-])c2ccccc21 | 0 | 0 | 0 | 0 | 0 | 0 | -
CCOc1ccc(C(=O)NCC(=O)OCc2cc(C(C)=O)ccc2OC)cc1 | 0 | 0 | 0 | 0 | 0 | 0 | -
Cc1ccc(C(=O)NC(=S)Nc2ccc(CN3CCOCC3)cc2)cc1 | 0 | 0 | 0 | 52 | 0 | 0 | 0
COc1cccc(C(=O)NC(=S)N2c3ccccc3CC2C)c1OC (stereo not given) | 0 | 0 | 0 | 51.0 | 0 | 0 | 54.5
Cc1ccc2nc(NC(=O)c3ccco3)sc2c1 | 0 | 0 | 0 | 64 | 0 | 0 | 0
Cc1cc(-c2nc(C)c(-c3nnc(SCC(=O)Nc4ccc(Cl)cc4)n3C)s2)no1 | 0 | - | 0 | 0 | 0 | 0 | -
Cc1nc(Nc2ccccc2)sc1C(=O)Nc1ccccc1 | 0 | 0 | 0 | 55 | 0 | 0 | 53
O=C(NC1CCCC1)c1c(O)nc2sccn2c1=O | - | - | 0 | 56 | 0 | 0 | 0
C/C(CCc1oc2c(Br)cc(Br)cc2c1-c1ccc(C)o1)=N\O | 0 | 0 | 0 | 58 | 0 | 0 | 0
O=S(=O)(c1ccc2c(c1)C(O)c1ccccc1CC2)C(F)(F)F (stereo not given) | - | 0 | 0 | 63.3 | 0 | 0 | 45.3
CCCCOc1ccc(N=Nc2ccc(N)nc2N)cn1 | 0 | 0 | 0 | 80 | 0 | 0 | 70
CC1CC1C(=O)Nc1nc2ccc(Cl)cc2s1 (stereo not given) | - | 0 | 0 | 55.7 | 0 | 0 | 53.2
Cc1ccc(NC(=O)Cn2cnc3cc([N+](=O)[O-])ccc3c2=O)c(Cl)c1 | 0 | 0 | 0 | 0 | 0 | 0 | -
O=C1C(=O)N(CCCn2ccnc2)C(c2ccc([N+](=O)[O-])cc2)/C1=C(\O)c1ccc2c(c1)OCCO2 (stereo not given) | - | 0 | 0 | 0 | 0 | 0 | -
COC(=O)c1ccccc1NC(=O)CCn1c(=O)oc2ccccc21 | 0 | 0 | 0 | 0 | 0 | 0 | -
O=C(CNC(=S)N(Cc1ccccc1)Cc1ccccc1F)NCc1ccccc1 | 0 | 0 | 0 | 0 | 0 | 0 | -
O=C(CCCN1C(=O)/C(=C/c2cccc(Br)c2)SC1=S)N1CCOCC1 | 0 | 0 | 0 | 53.5 | 0 | 0 | 0
Cc1cccc(/C=N/NC(=O)c2cc(Br)ccc2OCc2ccccc2)n1 | 0 | 0 | 0 | 0 | 0 | 0 | -
COc1ccc(N(CC(=O)N2CCN(Cc3ccccc3)CC2)S(C)(=O)=O)cc1OC | 0 | 0 | 0 | 0 | 0 | 0 | -
CC(C)(C)c1csc(N/N=C/c2ccc(O)cc2)n1 | 0 | 0 | 0 | 57 | 0 | 0 | 0
COCCOC(=O)c1sc2nc[nH]c(=O)c2c1C | 0 | 0 | 0 | 0 | 0 | 0 | -
O=C(COc1ccccc1)OCC(=O)c1ccc(S(=O)(=O)N2CCCCC2)cc1 | - | 0 | 0 | 0 | 0 | 0 | -
Cc1ccc(C)c(NC(=O)c2cc([N+](=O)[O-])cc([N+](=O)[O-])c2)c1 | 0 | 0 | 0 | 55 | 0 | 0 | 51
SMILES | NALP1 yeast inh | PfHsp90 yeast 2 | NALP3 yeast inh | tim23-1 inh | TIM10 inh | tim10-1 inh | tim23-1 confirm
O=[N+]([O-])c1ccc(CS(=O)(=O)c2ncn[nH]2)cc1 | 0 | 0 | 0 | 0 | 0 | 0 | -
COC1c2ccccc2C(=O)N1Cc1ccc(F)cc1 (stereo not given) | 0 | 0 | 0 | 0 | 0 | 0 | -
COc1ccc2nc(NC(=O)c3ccco3)sc2c1 | 0 | 0 | 0 | 52 | 0 | 0 | 0
Cc1cccc(C(=O)O/N=C(\N)c2ccc(Br)cc2)c1 | 0 | 0 | 0 | 96.2 | 0 | 0 | 50.9
CS(=O)(=O)Nc1ccc(C2=NN(C(=O)c3ccco3)C(c3ccco3)C2)cc1 (stereo not given) | 0 | 0 | 0 | 0 | 0 | 0 | -
O=C(Cc1cccs1)N1CCN=C1SCc1ccccc1F | 0 | 0 | 0 | 0 | 0 | 0 | -

Screens (PubChem)
